# According to PubChem BioAssay AID1508601 (ICCB-Longwood Screening Facility, Harvard Medical School, 2020):
# Several values for one entry are separate records, joined by “and”; a condition that tells them apart may be missing. Equal entries are not always repeated. The whole screen tested about 5,700 compounds, of which about 85 (1%) were called active. Cut-off read from the data, not from the text of the source: active = p53-positive nuclei above about 36% (passing the limit was not always enough); inactive = the rest. Many of the other results were omitted from the sample, so actives are more common in it than they were. Some compounds were tested as several samples or in several runs, with calls that do not always agree.
# Key:
# [1] = nuclear p53 accumulation, HPV+ cells – imaging, p53-positive nuclei imaging, 24 h, 48 h (AID 1508601); conditions: 24/48 h
# [2] = target: Cellular tumor antigen p53 (Homo sapiens) (UniProt P04637); assay: as above; conditions: 24/48 h, stronger effect = higher value
# [3] = measured here: cell number at 24 h, Library stock concentration: 10 mM
# [4] = measured here: cell number at 48 h, Library stock concentration: 10 mM
# [5] = Library stock concentration: 10 mM
# [6] = measured here: p53 positive nuclei at 24 h, Library stock concentration: 10 mM
# [7] = measured here: cell number at 24 h, Library stock concentration: 3.33 mM
# [8] = measured here: cell number at 48 h, Library stock concentration: 3.33 mM
# [9] = Library stock concentration: 3.33 mM
# [10] = measured here: p53 positive nuclei at 24 h, Library stock concentration: 3.33 mM
# [11] = measured here: cell number at 24 h, concentration not given here
# [12] = measured here: cell number at 48 h, concentration not given here
# [13] = measured here: p53 positive nuclei at 24 h, concentration not given here
# [14] = measured here: cell number at 24 h, Library stock concentration: 46 uM
# [15] = measured here: cell number at 24 h, Library stock concentration: 278 uM
# [16] = measured here: cell number at 24 h, Library stock concentration: 1.67 mM
# [17] = measured here: cell number at 48 h, Library stock concentration: 46 uM
# [18] = measured here: cell number at 48 h, Library stock concentration: 278 uM
# [19] = measured here: cell number at 48 h, Library stock concentration: 1.67 mM
# [20] = Library stock concentration: 46 uM
# [21] = Library stock concentration: 278 uM
# [22] = Library stock concentration: 1.67 mM
# [23] = measured here: p53 positive nuclei at 24 h, Library stock concentration: 46 uM
# [24] = measured here: p53 positive nuclei at 24 h, Library stock concentration: 278 uM
# [25] = measured here: p53 positive nuclei at 24 h, Library stock concentration: 1.67 mM
# Sequence of Cellular tumor antigen p53 (Homo sapiens) (P04637 whole entry, looked up): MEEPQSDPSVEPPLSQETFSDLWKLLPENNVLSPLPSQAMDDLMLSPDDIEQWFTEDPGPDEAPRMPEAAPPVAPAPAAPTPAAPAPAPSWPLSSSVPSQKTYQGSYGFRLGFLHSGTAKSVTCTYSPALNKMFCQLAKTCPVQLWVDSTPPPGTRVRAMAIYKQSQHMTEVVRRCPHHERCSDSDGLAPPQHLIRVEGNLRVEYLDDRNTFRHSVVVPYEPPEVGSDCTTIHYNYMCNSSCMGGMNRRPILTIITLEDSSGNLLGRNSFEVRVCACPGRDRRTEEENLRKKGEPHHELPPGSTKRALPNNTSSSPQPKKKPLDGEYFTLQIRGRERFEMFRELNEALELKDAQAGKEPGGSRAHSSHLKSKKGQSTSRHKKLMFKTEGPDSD
structure (smiles),measurement,setting,value
CCN1CCN(Cc2ccc(NC(=O)c3ccc(C)c(Oc4ccnc5[nH]ccc45)c3)cc2C(F)(F)F)CC1,"nuclei count, normalised","[1]; measured here: cell number at 24 h, Library stock concentration: 80 uM",106%
same,"nuclei count, normalised","[1]; measured here: cell number at 24 h, Library stock concentration: 400 uM",105%
same,"nuclei count, normalised","[1]; measured here: cell number at 24 h, Library stock concentration: 2 mM",97.9%
same,"nuclei count, normalised",[1]; [3],101%
same,"nuclei count, normalised","[1]; measured here: cell number at 48 h, Library stock concentration: 80 uM",116%
same,"nuclei count, normalised","[1]; measured here: cell number at 48 h, Library stock concentration: 400 uM",108%
same,"nuclei count, normalised","[1]; measured here: cell number at 48 h, Library stock concentration: 2 mM",111%
same,"nuclei count, normalised",[1]; [4],112%
same,"p53-positive nuclei, normalised",[2]; Library stock concentration: 80 uM,-0.0678% (inactive)
same,"p53-positive nuclei, normalised",[2]; Library stock concentration: 400 uM,0.0485% (inactive)
same,"p53-positive nuclei, normalised",[2]; Library stock concentration: 2 mM,-0.223% (inactive)
same,"p53-positive nuclei, normalised",[2]; [5],-0.127% (inactive)
same,"p53-positive nuclei, normalised","[2]; measured here: p53 positive nuclei at 24 h, Library stock concentration: 80 uM",-0.156%
same,"p53-positive nuclei, normalised","[2]; measured here: p53 positive nuclei at 24 h, Library stock concentration: 400 uM",-0.0165%
same,"p53-positive nuclei, normalised","[2]; measured here: p53 positive nuclei at 24 h, Library stock concentration: 2 mM",-0.102%
same,"p53-positive nuclei, normalised",[2]; [6],-0.00926%
COc1cccc2c1C(=O)c1c(O)c3c(c(O)c1C2=O)C[C@@](O)(C(=O)CO)C[C@@H]3OC1CC(N)C(OC2CCCCO2)C(C)O1 (stereo not given in full),"nuclei count, normalised",[1]; [7],43.4%
same,"nuclei count, normalised",[1]; [8],38.3%
same,"p53-positive nuclei, normalised",[2]; [9],16.4% (inactive)
same,"p53-positive nuclei, normalised",[2]; [10],10.3%
COc1cccc2c1C(=O)c1c(O)c3c(c(O)c1C2=O)C[C@@](O)(C(=O)CO)CC3O[C@H]1CC(N)C(O)C(C)O1 (stereo not given in full),"nuclei count, normalised",[1]; [7],45.5% and 23.6%
same,"nuclei count, normalised",[1]; [8],36.1% and 17%
same,"p53-positive nuclei, normalised",[2]; [9],21.6% (inactive) and 89.4% (active)
same,"p53-positive nuclei, normalised",[2]; [10],2.1% and 92.1%
C=C1C[C@H](O)[C@H](C/C=C\CCCC(=O)O)[C@H]1/C=C/C(=O)CCCCC,"nuclei count, normalised",[1]; [11],111%
same,"nuclei count, normalised",[1]; [12],105%
same,"p53-positive nuclei, normalised",[2]; concentration not given here,0.125% (inactive)
same,"p53-positive nuclei, normalised",[2]; [13],-0.0213%
Nc1ccn(C2OC(CO)C(O)C2F)c(=O)n1 (stereo not given),"nuclei count, normalised","[1]; measured here: cell number at 24 h, Library stock concentration: 500 nM",115%
same,"nuclei count, normalised","[1]; measured here: cell number at 24 h, Library stock concentration: 1.5 uM",111%
same,"nuclei count, normalised","[1]; measured here: cell number at 24 h, Library stock concentration: 4.6 uM",77%
same,"nuclei count, normalised","[1]; measured here: cell number at 24 h, Library stock concentration: 13.7 uM",64.6%
same,"nuclei count, normalised","[1]; measured here: cell number at 24 h, Library stock concentration: 41 uM",64.5%
same,"nuclei count, normalised","[1]; measured here: cell number at 24 h, Library stock concentration: 123 uM",60.1%
same,"nuclei count, normalised","[1]; measured here: cell number at 24 h, Library stock concentration: 370 uM",55.2%
same,"nuclei count, normalised","[1]; measured here: cell number at 24 h, Library stock concentration: 1.111 mM",59.3%
same,"nuclei count, normalised","[1]; measured here: cell number at 24 h, Library stock concentration: 3.333 mM",55.3%
same,"nuclei count, normalised",[1]; [3],51.2%
same,"nuclei count, normalised","[1]; measured here: cell number at 48 h, Library stock concentration: 500 nM",115%
same,"nuclei count, normalised","[1]; measured here: cell number at 48 h, Library stock concentration: 1.5 uM",107%
same,"nuclei count, normalised","[1]; measured here: cell number at 48 h, Library stock concentration: 4.6 uM",62%
same,"nuclei count, normalised","[1]; measured here: cell number at 48 h, Library stock concentration: 13.7 uM",51.1%
same,"nuclei count, normalised","[1]; measured here: cell number at 48 h, Library stock concentration: 41 uM",50.8%
same,"nuclei count, normalised","[1]; measured here: cell number at 48 h, Library stock concentration: 123 uM",48.7%
same,"nuclei count, normalised","[1]; measured here: cell number at 48 h, Library stock concentration: 370 uM",44.4%
same,"nuclei count, normalised","[1]; measured here: cell number at 48 h, Library stock concentration: 1.111 mM",46.2%
same,"nuclei count, normalised","[1]; measured here: cell number at 48 h, Library stock concentration: 3.333 mM",45.1%
same,"nuclei count, normalised",[1]; [4],41.5%
same,"p53-positive nuclei, normalised",[2]; Library stock concentration: 500 nM,-0.105% (inactive)
same,"p53-positive nuclei, normalised",[2]; Library stock concentration: 1.5 uM,-0.0067% (inactive)
same,"p53-positive nuclei, normalised",[2]; Library stock concentration: 4.6 uM,0.019% (inactive)
same,"p53-positive nuclei, normalised",[2]; Library stock concentration: 13.7 uM,0.162% (inactive)
same,"p53-positive nuclei, normalised",[2]; Library stock concentration: 41 uM,0.839% (inactive)
same,"p53-positive nuclei, normalised",[2]; Library stock concentration: 123 uM,0.265% (inactive)
same,"p53-positive nuclei, normalised",[2]; Library stock concentration: 370 uM,0.43% (inactive)
same,"p53-positive nuclei, normalised",[2]; Library stock concentration: 1.111 mM,0.292% (inactive)
same,"p53-positive nuclei, normalised",[2]; Library stock concentration: 3.333 mM,0.443% (inactive)
same,"p53-positive nuclei, normalised",[2]; [5],0.266% (inactive)
same,"p53-positive nuclei, normalised","[2]; measured here: p53 positive nuclei at 24 h, Library stock concentration: 500 nM",-0.0685%
same,"p53-positive nuclei, normalised","[2]; measured here: p53 positive nuclei at 24 h, Library stock concentration: 1.5 uM",0.0513%
same,"p53-positive nuclei, normalised","[2]; measured here: p53 positive nuclei at 24 h, Library stock concentration: 4.6 uM",0.0647%
same,"p53-positive nuclei, normalised","[2]; measured here: p53 positive nuclei at 24 h, Library stock concentration: 13.7 uM",-0.0822%
same,"p53-positive nuclei, normalised","[2]; measured here: p53 positive nuclei at 24 h, Library stock concentration: 41 uM",0.108%
same,"p53-positive nuclei, normalised","[2]; measured here: p53 positive nuclei at 24 h, Library stock concentration: 123 uM",0.0172%
same,"p53-positive nuclei, normalised","[2]; measured here: p53 positive nuclei at 24 h, Library stock concentration: 370 uM",-0.0726%
same,"p53-positive nuclei, normalised","[2]; measured here: p53 positive nuclei at 24 h, Library stock concentration: 1.111 mM",-0.0774%
same,"p53-positive nuclei, normalised","[2]; measured here: p53 positive nuclei at 24 h, Library stock concentration: 3.333 mM",0.296%
same,"p53-positive nuclei, normalised",[2]; [6],-0.0521%
CC(C)(C)Nc1nc2cc(Cl)c(Cl)cc2nc1S(C)(=O)=O,"nuclei count, normalised",[1]; [14],108%
same,"nuclei count, normalised",[1]; [15],105%
same,"nuclei count, normalised",[1]; [16],93.6%
same,"nuclei count, normalised",[1]; [3],44.4%
same,"nuclei count, normalised",[1]; [17],118%
same,"nuclei count, normalised",[1]; [18],109%
same,"nuclei count, normalised",[1]; [19],106%
same,"nuclei count, normalised",[1]; [4],50%
same,"p53-positive nuclei, normalised",[2]; [20],-0.222% (inactive)
same,"p53-positive nuclei, normalised",[2]; [21],-0.1% (inactive)
same,"p53-positive nuclei, normalised",[2]; [22],-0.239% (inactive)
same,"p53-positive nuclei, normalised",[2]; [5],1.33% (inactive)
same,"p53-positive nuclei, normalised",[2]; [23],-0.151%
same,"p53-positive nuclei, normalised",[2]; [24],-0.151%
same,"p53-positive nuclei, normalised",[2]; [25],0.616%
same,"p53-positive nuclei, normalised",[2]; [6],1.86%
CC(C)CC1(CO)CCCN(C(=O)c2cccc(C#CC(C)(C)O)c2)C1 (stereo not given),"nuclei count, normalised",[1]; [11],99%
same,"nuclei count, normalised",[1]; [12],100%
same,"p53-positive nuclei, normalised",[2]; concentration not given here,0.108% (inactive)
same,"p53-positive nuclei, normalised",[2]; [13],0.27%
O=C(O)C1=CC(O)C(O)C(O)C1 (stereo not given),"nuclei count, normalised",[1]; [7],109%
same,"nuclei count, normalised",[1]; [8],109%
same,"p53-positive nuclei, normalised",[2]; [9],-0.187% (inactive)
same,"p53-positive nuclei, normalised",[2]; [10],-0.275%
COC(=O)C(NC(=O)c1cc(-c2ccccc2)nc2ccccc12)c1ccccc1 (stereo not given),"nuclei count, normalised",[1]; [14],105%
same,"nuclei count, normalised",[1]; [15],105%
same,"nuclei count, normalised",[1]; [16],93.3%
same,"nuclei count, normalised",[1]; [3],96.9%
same,"nuclei count, normalised",[1]; [17],111%
same,"nuclei count, normalised",[1]; [18],107%
same,"nuclei count, normalised",[1]; [19],100%
same,"nuclei count, normalised",[1]; [4],103%
same,"p53-positive nuclei, normalised",[2]; [20],-0.241% (inactive)
same,"p53-positive nuclei, normalised",[2]; [21],-0.232% (inactive)
same,"p53-positive nuclei, normalised",[2]; [22],-0.104% (inactive)
same,"p53-positive nuclei, normalised",[2]; [5],0.115% (inactive)
same,"p53-positive nuclei, normalised",[2]; [23],-0.21%
same,"p53-positive nuclei, normalised",[2]; [24],-0.0834%
same,"p53-positive nuclei, normalised",[2]; [25],0.359%
same,"p53-positive nuclei, normalised",[2]; [6],0.069%
COc1cc2ncc(-c3ccccc3)nc2cc1OC,"nuclei count, normalised",[1]; [7],78.5%
same,"nuclei count, normalised",[1]; [8],45.1%
same,"p53-positive nuclei, normalised",[2]; [9],55.2% (active)
same,"p53-positive nuclei, normalised",[2]; [10],3.05%
O=C(O)c1cc(-c2ccccc2)nc2ccccc12,"nuclei count, normalised",[1]; [7],111%
same,"nuclei count, normalised",[1]; [8],106%
same,"p53-positive nuclei, normalised",[2]; [9],-0.105% (inactive)
same,"p53-positive nuclei, normalised",[2]; [10],-0.282%
CCC(C(C)O)n1ncn(-c2ccc(N3CCN(c4ccc(OCC5CO[C@@](Cn6cncn6)(c6ccc(F)cc6F)C5)cc4)CC3)cc2)c1=O (stereo not given in full),"nuclei count, normalised",[1]; [7],91.3%
same,"nuclei count, normalised",[1]; [8],91.4%
same,"p53-positive nuclei, normalised",[2]; [9],-0.489% (inactive)
same,"p53-positive nuclei, normalised",[2]; [10],-0.171%
